# This is a sample that favours compounds with a hit; in the whole collection about 10% have one here.
# KB-3-1 cytotox = qHTS assay for MDR1-selective chemotherapeutics: Primary screen using the parental adenocarcinoma cell KB-3-1; KB-3-1 viability, CellTiter-Glo ATP luminescence, 72 h; Potency, µM (titrated, usually from 46.1 µM), actives largely listed as cytotoxic; 400,000 compounds, 1.4% hits; AID 1347075, 2019; also: % is scaled to controls: 0 for no effect and ±100 for the full control effect; nearly all actives have a fitted effect of over 60% in size
#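 72 h, 37 °C compound treatment of KB-3-1 parental cells; CellTiter-Glo added, 10 min, luminescence read. Data corrected against DMSO-only plates and normalized before curve fitting.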
# RORg inh = qHTS for inhibitors of ROR gamma transcriptional activity. Nuclear receptor ROR-gamma (Mus musculus), P51450. Drosophila S2 Gal4-RORgamma UAS-luciferase reporter, 20 h. Potency, µM (highest dose often 53.6 µM), inactives show at the highest dose activity change, negative = inhibition, most hits filed as inhibitors. 310,000 compounds, 5.4% hits; also: % is scaled to controls: 0 for no effect and ±100 for the full control effect; nearly all actives have a fitted effect of over 60% in size
# Target sequence (P51450 whole entry, looked up, the tested form may be a part): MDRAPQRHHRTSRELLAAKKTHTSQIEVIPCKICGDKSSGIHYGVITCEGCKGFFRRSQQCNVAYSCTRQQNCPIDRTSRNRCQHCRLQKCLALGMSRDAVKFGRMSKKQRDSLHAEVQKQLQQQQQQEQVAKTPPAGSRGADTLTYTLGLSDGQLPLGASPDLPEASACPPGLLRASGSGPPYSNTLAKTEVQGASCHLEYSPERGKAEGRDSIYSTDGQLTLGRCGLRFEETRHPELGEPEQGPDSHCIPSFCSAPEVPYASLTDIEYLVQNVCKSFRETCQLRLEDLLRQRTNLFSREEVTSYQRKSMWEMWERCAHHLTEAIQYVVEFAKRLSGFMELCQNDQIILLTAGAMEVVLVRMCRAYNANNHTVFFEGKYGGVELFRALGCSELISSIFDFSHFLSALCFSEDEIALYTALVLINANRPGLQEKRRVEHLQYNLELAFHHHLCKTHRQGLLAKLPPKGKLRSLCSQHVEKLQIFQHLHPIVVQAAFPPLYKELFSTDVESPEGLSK
#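 A Gal4/UAS one-hybrid system in insect cells: metallothionein-promoter Gal4–ROR gamma fusion plus Photinus luciferase reporter. Copper sulfate 700 uM final, 20 hr ambient incubation, luminescent detection after 10 min with reagent.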
# VP16 counter = VP16 counterscreen qHTS for inhibitors of ROR gamma transcriptional activity; 310,000 compounds, 3.5% hits; AID 2546, 2010; Potency, µM (highest dose often 53.6 µM), inactives show at the top dose activity, negative = inhibition, hits mostly inhibitors; Drosophila S2 Gal4-VP16 UAS-luciferase, luminescence, 20 h;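 also: Gal4-VP16 expression switched on by copper sulfate through the metallothionein promoter; % is scaled to controls: 0 for no effect and ±100 for the full control effect; nearly all actives have a fitted effect of over 50% in size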
# SW480 rerep = A quantitative high throughput screen for small molecules that induce DNA re-replication in SW480 colon adenocarcinoma cells | SW480 DNA re-replication, Hoechst DNA content imaging, 48 h | Potency, µM (doses to about 46.1 µM), inactives show at the top dose re-replication activation, usual class: activators | 340,000 compounds, 1.8% hits | AID 624297, 2012; also: % of control where 0% means no effect; nearly all actives have a fitted effect of over 55% in size
#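 DNA re-replication was detected as more nuclei of elevated Hoechst intensity after 48 hr exposure to compound (23 nL pinned per well of 250 cells).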
# KB-V1 MDR tox = qHTS assay for MDR1-selective chemotherapeutics: Primary screen using the drug-selected MDR subline cells KB-V1. KB-V1 MDR cells viability, CellTiter-Glo, 72 h. Potency, µM (top dose mostly 46.1 µM), hits mostly cytotoxic. 400,000 compounds, 3.4% hits. AID 1347076, 2019; also: % is scaled to controls: 0 for no effect and ±100 for the full control effect; nearly all actives have a fitted effect of over 60% in size
#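 Drug-selected KB-V1 cells, grown in DMEM lacking phenol red with 10% FBS, receive compound titrations; after three days at 37 degrees C, surviving cell ATP is quantified by CellTiter-Glo luminescence and responses normalized and curve-fitted.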
# MCF10A rerep = A quantitative high throughput screen for small molecules that induce DNA re-replication in MCF 10a normal breast cells. 350,000 compounds, 2.9% hits. Potency, µM (doses to about 46.1 µM), inactives show top-dose activity, positive = re-replication, hits mostly activators. MCF 10A DNA re-replication, Hoechst nuclear intensity, 48 h; also: % of control where 0% means no effect; nearly all actives have a fitted effect of over 50% in size
# * marks the source's active call; other numbers are inactive results; i = inactive; ? = inconclusive; . = no result shown; [ ] = remark or other dose. Calls follow the shape of the dose curve; as a rule, active = well fitted curve in the direction sought with a large enough effect; inconclusive = small, poorly fitted or top-dose-only effect, or another doubt; inactive = no such curve, though single readings can be large; an effect the other way counts as inactive or inconclusive. Potency is read from the fitted curve at half-maximal effect.
SMILES,KB-3-1 cytotox,RORg inh,VP16 counter,SW480 rerep,KB-V1 MDR tox,MCF10A rerep
CCOc1ccc(NC(=O)C2CCCN(c3ccc(Sc4ccc(C)cc4)nn3)C2)cc1 (centres undefined),i,.,.,.,i,.
C=CCNc1ncnc2c1ncn2[C@H]1CN(Cc2cccc3ccccc23)C[C@@H](CO)O1,i,.,.,.,i,.
COc1ccc(NC(=O)/C(C#N)=C\c2cc(C)n(-c3ccc4c(c3)OCO4)c2C)cc1,?,?,0.0%,10.3µM*,2.06µM*,5.17µM*
Cc1cccc(CN2C(=O)/C(=C\c3ccc(C(=O)NCCN4CCOCC4)cc3)Sc3ccccc32)c1,i,-44.1%,-14.6%,23.1µM*,?,?
COc1ccc(C(=O)/C=C/C(=O)N(CC(=O)NC2CCCCC2)Cc2cccs2)c(O)c1,?,7.94µM*,5.01µM*,?,?,18.4µM*
CNC(=O)c1c(NC(=O)c2ccc(S(=O)(=O)N3CCCCC3)cc2)sc2c1CCN(C(C)C)C2,i,15.7%,-4.1%,?,i,28.2%
Cc1cc(C(=O)COC(=O)CC2Sc3ccccc3NC2=O)c(C)n1-c1cccc(C(F)(F)F)c1 (centres undefined),i,?,?,3.7%,?,-2.2%
NNC(=S)Nc1c(F)cc(F)cc1Br,i,3.98µM*,?,5.7%,i,?
C/C(=N\Nc1nc2ccccc2[nH]1)c1ccccn1,.,2.51µM*,-70.1%,.,.,.
Cc1nc(-c2ccc(S(=O)(=O)N(Cc3ccccc3)C(C)C)cc2)co1,i,.,.,.,i,.
CCCCCCCC/C=C/CCCCCCCC(=O)NCCOP(=O)(O)O,.,-10.8%,-8.4%,.,.,.
Cc1ccc(C(=O)c2nocc2C(=O)c2cccs2)cc1,i,?,?,2.6%[9.22 µM],i,?
CC[N+](C)(C)CC/C=C1/c2ccccc2Sc2ccc(Cl)cc21,i,8.6%,-2.4%,-9.1%,i,-21.6%
Cc1cc(NC(=O)c2ccccc2O)nc(C)n1,i,?,-20.1%,-2.8%,i,-6.5%
COc1cccc(CNC(=S)Nc2cccc(Cl)c2C)c1,i,5.01µM*,3.55µM*,-1.4%,i,9.6%
CCCNC(=O)c1ccc(C2SCC(=O)N2Cc2ccccc2)cc1 (centres undefined),i,23.4%,-1.0%,3.2%,i,21.9%
Cc1ccc(NC(=O)C2=C(c3ccccc3)S(=O)(=O)CCS2(=O)=O)cc1,?,0.631µM*,5.01µM*,2.06µM*,?,?
CCCCCCN1C[C@H](n2cc(COC(=O)c3ccccc3)nn2)[C@@H](O)C[C@@H]1c1ccc(Cl)cc1,?,.,.,.,20.6µM*,.
Cc1cc(C)n(-c2nc3ccccc3nc2Nc2ccc3c(c2)OCO3)n1,i,-7.9%,-3.6%,6.4%,i,16.4µM*
COc1ccc2nc(NC(=O)c3cccc(-c4cc5ccccc5oc4=O)c3)sc2c1,?,10µM*,10µM*,?,?,?
CCOc1ccc(N(CC(=O)Nc2ccccc2OC)S(C)(=O)=O)cc1,?,21.1%,16.5%,?,?,?
O=C(Nc1ccc2c(c1)OCCO2)C(=O)c1c[nH]c2ccccc12,3.66µM*,2.51µM*,3.16µM*,4.61µM*,i,9.2µM*
COc1ccc(CN2C(=O)COc3ccccc32)cc1,i,-10.2%,-3.8%,2.3%,i,-10.3%
COC(=O)C1=C(C)NC(=S)NC1c1ccc(OC(=O)c2ccco2)cc1 (centres undefined),i,-26.6%,-1.1%,0.8%,i,12.9%
CCn1c(SCC#N)nc2c(c1=O)C1(CCCC1)Cc1ccccc1-2,?,-22.2%,0.3%,4.2%,i,?
SMILES,KB-3-1 cytotox,RORg inh,VP16 counter,SW480 rerep,KB-V1 MDR tox,MCF10A rerep
CC[C@H](C)[C@@H](NC(=O)O[C@@H]1Cc2cc(Br)ccc2O[C@H]1c1cccc(OC)c1)C(=O)OC,.,12.2%,-12.2%,.,.,.
O[C@@H]1CN(Cc2cccs2)[C@@H](c2ccccc2)C[C@H]1n1cc(-c2ccc(F)cc2)nn1,?,.,.,.,i,.
Cc1ccn2c(-c3csc(NCc4ccccc4)n3)c(C)nc2c1,?,14.1µM*,?,-8.6%,?,?
CC(O)C(NS(=O)(=O)c1ccc(Cl)cc1)C(=O)OCC(=O)c1ccc2c(c1)NC(=O)CO2 (centres undefined),i,.,.,-4.6%,?,-4.3%
CCOC(=O)C1(Cc2ccccc2)CCN(Cc2nccn2CC)CC1,i,7.94µM*,?,?,i,?
CN(C)c1ccc(/C=C(/C(=O)c2ccc(Cl)cc2Cl)n2cncn2)cc1,23.1µM*,83.3%,?,18.4µM*,5.17µM*,?
COc1ccccc1N1CCN(C(=O)c2c(-c3ccccc3Cl)noc2C)CC1,20.6µM*,-27.1%,-0.9%,?,?,17.0%
COC(=O)[C@]12CCCCC=C1N(CCC1=CCCCC1)C(=O)[C@H](CC(=O)NCc1cccc3ccccc13)C2,i,.,.,.,i,.
COc1ccccc1CCNC(=O)Cc1c(C)c2c(O)cc(C)cc2oc1=O,i,.,.,.,i,.
CC1CN(C(=O)N2CCC(C(=O)NCc3ccccc3F)CC2)c2cc(Cl)ccc2O1 (centres undefined),i,.,.,.,i,.
O=C(Nc1cccc(-c2cn3ccccc3n2)c1)c1cccc(Cl)c1,i,?,?,21.4%,9.2µM*,?
COc1ccc(N2CC(C(=O)N3CCCC(C)C3)CC2=O)cc1 (centres undefined),i,.,.,18.4µM*,i,2.8%
Cc1nn(CCC(=O)NNC(=S)Nc2ccc(Cl)cc2)c(C)c1[N+](=O)[O-],i,?,-5.7%,-5.3%,i,-0.3%
O=C(O)c1ccc(-c2nc3ccccc3s2)o1,i,1.2%,1.2%,2.1%,i,2.6%
CCCCCCCCCCCCCCCC(=O)NC(C)C,.,-4.2%,-13.2%,.,.,.
O=C(NCCc1ccccc1)c1ccc2c(c1)CCN2S(=O)(=O)c1ccccc1,i,.,.,.,i,.
